In assay [1] the target is Sphingosine kinase 1 (Homo sapiens) (UniProt Q9NYA1). The note with it: at 1 µM.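 Also: mean SPHK1 inhibition value reported from the GSK PKIS kinase panel screen.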
Assay [2] deals with T1, Sphingosine kinase 2 (Homo sapiens) (UniProt Q9NRA0).
T1 sequence (whole entry): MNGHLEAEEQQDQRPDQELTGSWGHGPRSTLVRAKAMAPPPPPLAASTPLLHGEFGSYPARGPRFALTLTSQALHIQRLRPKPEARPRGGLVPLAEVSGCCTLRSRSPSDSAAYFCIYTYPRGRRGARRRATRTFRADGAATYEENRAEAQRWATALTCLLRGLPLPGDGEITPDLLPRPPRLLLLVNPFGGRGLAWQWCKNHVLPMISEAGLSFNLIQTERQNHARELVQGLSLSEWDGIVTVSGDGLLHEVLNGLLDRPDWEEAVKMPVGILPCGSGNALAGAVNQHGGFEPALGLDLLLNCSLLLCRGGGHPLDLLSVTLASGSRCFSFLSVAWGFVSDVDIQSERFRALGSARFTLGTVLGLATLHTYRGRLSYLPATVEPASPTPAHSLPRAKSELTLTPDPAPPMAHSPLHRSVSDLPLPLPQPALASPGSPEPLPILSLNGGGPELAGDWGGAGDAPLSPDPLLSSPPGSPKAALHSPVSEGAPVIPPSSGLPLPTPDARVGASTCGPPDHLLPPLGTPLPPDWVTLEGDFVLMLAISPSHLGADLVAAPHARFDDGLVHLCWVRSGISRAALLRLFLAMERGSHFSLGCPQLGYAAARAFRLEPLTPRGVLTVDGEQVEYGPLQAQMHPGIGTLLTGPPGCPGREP
The following applies: at 0.1 µM.

The target of assay [3] is T1, Sphingosine kinase 2 (Homo sapiens). The following applies: at 1 µM.
For assay [4], the target named is Casein kinase II subunit alpha (Homo sapiens) (UniProt P68400). The following applies: at 0.1 µM.
The target is the same in assay [5]. The note with it: at 1 µM.
Assay [6] concerns the target T2, Inhibitor of nuclear factor kappa-B kinase subunit alpha (Homo sapiens) (UniProt O15111).
T2 sequence (whole entry): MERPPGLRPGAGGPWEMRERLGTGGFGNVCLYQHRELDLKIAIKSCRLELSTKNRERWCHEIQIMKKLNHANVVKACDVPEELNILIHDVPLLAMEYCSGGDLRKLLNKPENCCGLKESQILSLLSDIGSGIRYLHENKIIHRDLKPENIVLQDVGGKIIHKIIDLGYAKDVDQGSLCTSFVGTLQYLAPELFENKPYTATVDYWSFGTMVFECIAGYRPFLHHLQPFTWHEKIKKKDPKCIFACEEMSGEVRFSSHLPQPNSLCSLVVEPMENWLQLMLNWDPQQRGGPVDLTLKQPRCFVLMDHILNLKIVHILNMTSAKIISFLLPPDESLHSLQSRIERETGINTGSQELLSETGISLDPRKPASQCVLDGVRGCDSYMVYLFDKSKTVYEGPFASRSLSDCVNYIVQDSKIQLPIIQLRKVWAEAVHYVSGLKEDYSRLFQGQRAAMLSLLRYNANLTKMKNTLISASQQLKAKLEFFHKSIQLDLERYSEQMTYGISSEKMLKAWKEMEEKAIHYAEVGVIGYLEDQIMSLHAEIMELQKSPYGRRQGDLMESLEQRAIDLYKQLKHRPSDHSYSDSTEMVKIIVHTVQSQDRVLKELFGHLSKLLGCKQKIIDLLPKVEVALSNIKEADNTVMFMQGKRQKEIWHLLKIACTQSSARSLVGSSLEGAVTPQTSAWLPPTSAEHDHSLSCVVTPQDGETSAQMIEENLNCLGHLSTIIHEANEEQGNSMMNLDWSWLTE
The note with it: at 0.1 µM.

In assay [7] the target is T2, Inhibitor of nuclear factor kappa-B kinase subunit alpha (Homo sapiens). The following applies: at 1 µM.
Assay [8] concerns the target T3, Inhibitor of nuclear factor kappa-B kinase subunit beta (Homo sapiens) (UniProt O14920).
T3 sequence (whole entry): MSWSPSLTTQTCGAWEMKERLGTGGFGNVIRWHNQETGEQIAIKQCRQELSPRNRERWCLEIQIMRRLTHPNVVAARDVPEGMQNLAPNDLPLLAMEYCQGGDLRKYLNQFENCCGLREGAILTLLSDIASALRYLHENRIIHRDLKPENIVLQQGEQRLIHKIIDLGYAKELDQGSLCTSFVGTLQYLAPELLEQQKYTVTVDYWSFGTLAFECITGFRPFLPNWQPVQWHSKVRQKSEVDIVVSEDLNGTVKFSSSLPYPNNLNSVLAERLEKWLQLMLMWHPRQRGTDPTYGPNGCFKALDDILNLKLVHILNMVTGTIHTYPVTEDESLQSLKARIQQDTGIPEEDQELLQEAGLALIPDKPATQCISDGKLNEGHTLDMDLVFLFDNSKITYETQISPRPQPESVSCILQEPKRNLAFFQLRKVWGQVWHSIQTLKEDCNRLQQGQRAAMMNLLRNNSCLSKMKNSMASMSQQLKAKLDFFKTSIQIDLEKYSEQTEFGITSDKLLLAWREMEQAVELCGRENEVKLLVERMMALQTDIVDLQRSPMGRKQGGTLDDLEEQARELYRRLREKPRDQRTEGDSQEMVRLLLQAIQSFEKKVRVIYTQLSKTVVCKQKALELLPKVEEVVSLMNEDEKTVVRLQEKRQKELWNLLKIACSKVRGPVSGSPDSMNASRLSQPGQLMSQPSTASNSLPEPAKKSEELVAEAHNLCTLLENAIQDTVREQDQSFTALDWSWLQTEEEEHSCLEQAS
The following applies: at 0.1 µM.

Assay [9] has as its target T3, Inhibitor of nuclear factor kappa-B kinase subunit beta (Homo sapiens). The note with it: at 1 µM.
Assay [10] deals with T4, Inhibitor of nuclear factor kappa-B kinase subunit epsilon (Homo sapiens) (UniProt Q14164).
T4 sequence (whole entry): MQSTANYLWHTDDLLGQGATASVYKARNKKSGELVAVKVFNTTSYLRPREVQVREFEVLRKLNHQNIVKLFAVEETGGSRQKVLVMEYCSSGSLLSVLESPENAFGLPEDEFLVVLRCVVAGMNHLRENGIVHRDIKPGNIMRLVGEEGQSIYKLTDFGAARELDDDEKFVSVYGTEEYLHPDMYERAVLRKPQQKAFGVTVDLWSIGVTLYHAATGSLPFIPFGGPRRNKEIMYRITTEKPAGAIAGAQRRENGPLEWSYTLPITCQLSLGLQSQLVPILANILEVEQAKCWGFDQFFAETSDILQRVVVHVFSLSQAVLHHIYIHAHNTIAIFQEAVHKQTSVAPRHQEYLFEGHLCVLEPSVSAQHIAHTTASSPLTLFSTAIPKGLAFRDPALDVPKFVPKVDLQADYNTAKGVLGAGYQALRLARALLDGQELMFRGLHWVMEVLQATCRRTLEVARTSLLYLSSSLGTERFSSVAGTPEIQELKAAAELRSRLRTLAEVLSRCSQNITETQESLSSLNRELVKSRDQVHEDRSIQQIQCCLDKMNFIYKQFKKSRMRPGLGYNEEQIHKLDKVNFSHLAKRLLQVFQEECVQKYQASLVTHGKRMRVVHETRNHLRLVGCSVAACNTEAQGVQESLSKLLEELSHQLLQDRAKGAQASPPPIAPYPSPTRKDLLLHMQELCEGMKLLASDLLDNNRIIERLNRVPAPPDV
The following applies: at 0.1 µM.

The target of assay [11] is T4, Inhibitor of nuclear factor kappa-B kinase subunit epsilon (Homo sapiens). The note with it: at 1 µM.
The target in assay [12] is T5, Serine/threonine-protein kinase Nek1 (Homo sapiens) (UniProt Q96PY6).
T5 sequence (whole entry): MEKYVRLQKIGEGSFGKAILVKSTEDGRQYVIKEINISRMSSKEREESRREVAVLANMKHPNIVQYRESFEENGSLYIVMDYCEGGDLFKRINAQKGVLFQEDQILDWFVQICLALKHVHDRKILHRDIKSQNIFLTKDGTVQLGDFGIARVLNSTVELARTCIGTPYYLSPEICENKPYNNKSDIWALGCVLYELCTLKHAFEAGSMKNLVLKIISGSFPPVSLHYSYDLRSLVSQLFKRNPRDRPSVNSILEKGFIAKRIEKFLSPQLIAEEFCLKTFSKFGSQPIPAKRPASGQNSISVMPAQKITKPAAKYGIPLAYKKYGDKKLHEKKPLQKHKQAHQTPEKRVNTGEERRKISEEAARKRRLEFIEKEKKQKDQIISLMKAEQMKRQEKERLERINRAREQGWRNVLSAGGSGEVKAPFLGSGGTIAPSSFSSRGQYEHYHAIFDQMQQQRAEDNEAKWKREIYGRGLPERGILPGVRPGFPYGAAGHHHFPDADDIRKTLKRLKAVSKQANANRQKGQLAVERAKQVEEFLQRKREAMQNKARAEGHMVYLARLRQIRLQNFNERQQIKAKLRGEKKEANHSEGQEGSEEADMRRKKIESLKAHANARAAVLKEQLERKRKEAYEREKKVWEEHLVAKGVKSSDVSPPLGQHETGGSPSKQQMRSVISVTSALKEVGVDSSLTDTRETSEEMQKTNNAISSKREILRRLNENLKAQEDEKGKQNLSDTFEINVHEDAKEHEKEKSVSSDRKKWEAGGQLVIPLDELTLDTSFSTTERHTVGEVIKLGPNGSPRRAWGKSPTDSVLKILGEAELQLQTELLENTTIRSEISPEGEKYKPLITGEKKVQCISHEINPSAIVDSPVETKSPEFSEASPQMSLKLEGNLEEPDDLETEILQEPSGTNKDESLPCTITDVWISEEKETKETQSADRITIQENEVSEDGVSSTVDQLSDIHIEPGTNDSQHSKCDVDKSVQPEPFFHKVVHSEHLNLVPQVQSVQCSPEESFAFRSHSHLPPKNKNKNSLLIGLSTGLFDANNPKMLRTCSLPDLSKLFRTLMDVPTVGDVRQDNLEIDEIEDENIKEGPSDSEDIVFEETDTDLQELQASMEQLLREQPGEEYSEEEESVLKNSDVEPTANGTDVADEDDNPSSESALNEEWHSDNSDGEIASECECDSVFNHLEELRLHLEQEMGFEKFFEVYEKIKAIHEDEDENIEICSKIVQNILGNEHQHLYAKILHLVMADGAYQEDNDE
The following applies: at 0.1 µM.

Assay [13] has as its target T5, Serine/threonine-protein kinase Nek1 (Homo sapiens). The note with it: at 1 µM.
Assay [14] addresses T6, Serine/threonine-protein kinase Nek2 (Homo sapiens) (UniProt P51955).
T6 sequence (whole entry): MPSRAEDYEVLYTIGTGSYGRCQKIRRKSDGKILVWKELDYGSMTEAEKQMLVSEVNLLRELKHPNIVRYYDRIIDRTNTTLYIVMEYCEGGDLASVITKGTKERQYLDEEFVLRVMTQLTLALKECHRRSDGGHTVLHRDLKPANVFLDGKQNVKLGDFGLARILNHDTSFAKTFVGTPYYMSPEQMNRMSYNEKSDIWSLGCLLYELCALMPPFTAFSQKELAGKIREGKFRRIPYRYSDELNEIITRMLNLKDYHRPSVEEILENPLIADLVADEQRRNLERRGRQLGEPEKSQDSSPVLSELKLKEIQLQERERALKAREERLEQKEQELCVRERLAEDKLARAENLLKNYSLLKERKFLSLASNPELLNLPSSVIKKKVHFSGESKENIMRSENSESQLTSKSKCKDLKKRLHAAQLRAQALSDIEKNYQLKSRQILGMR
The following applies: at 0.1 µM.

Assay [15] has as its target T6, Serine/threonine-protein kinase Nek2 (Homo sapiens). The note with it: at 1 µM.
Assay [16] has as its target Serine/threonine-protein kinase Nek6 (Homo sapiens) (UniProt Q9HC98). The note with it: at 0.1 µM.
For assay [17] the target is unchanged. The note with it: at 1 µM.
Assay [18] concerns the target Serine/threonine-protein kinase Nek7 (Homo sapiens) (UniProt Q8TDX7). The following applies: at 0.1 µM.
Assay [19] shares this target. The note with it: at 1 µM.
Assay [20] addresses T7, Serine/threonine-protein kinase Nek9 (Homo sapiens) (UniProt Q8TD19).
T7 sequence (whole entry): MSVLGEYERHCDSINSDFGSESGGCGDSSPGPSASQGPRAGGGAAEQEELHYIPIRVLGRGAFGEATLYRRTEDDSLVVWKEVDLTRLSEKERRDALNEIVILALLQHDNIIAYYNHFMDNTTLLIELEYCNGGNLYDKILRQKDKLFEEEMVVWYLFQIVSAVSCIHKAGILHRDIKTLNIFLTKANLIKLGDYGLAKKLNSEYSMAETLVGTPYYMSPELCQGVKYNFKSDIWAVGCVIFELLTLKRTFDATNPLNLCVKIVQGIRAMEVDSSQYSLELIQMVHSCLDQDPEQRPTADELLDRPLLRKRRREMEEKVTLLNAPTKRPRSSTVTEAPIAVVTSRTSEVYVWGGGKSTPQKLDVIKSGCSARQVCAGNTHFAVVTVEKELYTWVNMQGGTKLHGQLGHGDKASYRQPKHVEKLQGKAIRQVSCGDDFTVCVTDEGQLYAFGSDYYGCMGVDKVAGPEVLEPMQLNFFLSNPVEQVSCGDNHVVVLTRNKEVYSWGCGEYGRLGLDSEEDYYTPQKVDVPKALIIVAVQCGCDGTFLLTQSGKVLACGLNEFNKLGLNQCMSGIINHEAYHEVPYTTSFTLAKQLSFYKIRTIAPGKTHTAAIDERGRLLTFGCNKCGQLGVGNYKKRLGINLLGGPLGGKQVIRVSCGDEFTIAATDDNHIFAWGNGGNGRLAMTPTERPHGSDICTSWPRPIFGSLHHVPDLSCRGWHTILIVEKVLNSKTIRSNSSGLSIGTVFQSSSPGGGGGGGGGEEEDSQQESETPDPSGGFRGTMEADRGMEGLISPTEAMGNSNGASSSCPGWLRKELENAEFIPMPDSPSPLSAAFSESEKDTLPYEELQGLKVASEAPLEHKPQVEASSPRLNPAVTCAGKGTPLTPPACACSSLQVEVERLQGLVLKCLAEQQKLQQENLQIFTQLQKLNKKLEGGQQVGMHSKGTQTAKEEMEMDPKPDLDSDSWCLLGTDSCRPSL
The note with it: at 0.1 µM.

Chain of Serine/threonine-protein kinase Nek6 (Homo sapiens) (Q9HC98 whole entry): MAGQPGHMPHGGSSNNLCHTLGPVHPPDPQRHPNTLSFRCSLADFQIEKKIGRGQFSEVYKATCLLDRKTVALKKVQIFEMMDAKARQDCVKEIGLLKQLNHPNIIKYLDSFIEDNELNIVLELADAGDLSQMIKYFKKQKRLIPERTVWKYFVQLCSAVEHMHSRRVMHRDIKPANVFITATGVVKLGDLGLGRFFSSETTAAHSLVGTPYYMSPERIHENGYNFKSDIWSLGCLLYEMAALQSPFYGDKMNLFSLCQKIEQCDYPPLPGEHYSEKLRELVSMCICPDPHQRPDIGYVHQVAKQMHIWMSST
Chain of Casein kinase II subunit alpha (Homo sapiens) (P68400 whole entry, looked up): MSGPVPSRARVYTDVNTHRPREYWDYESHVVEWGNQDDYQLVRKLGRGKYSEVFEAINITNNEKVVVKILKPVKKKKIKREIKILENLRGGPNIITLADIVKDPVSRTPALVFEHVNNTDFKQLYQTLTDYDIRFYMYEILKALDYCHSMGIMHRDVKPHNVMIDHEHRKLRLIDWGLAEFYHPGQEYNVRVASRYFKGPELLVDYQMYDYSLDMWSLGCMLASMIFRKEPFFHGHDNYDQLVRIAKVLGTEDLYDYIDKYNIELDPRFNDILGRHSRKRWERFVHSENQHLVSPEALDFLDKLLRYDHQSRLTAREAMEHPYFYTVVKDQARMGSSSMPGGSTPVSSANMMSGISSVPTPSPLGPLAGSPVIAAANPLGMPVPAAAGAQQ
Chain of Serine/threonine-protein kinase Nek7 (Homo sapiens) (Q8TDX7 whole entry, looked up): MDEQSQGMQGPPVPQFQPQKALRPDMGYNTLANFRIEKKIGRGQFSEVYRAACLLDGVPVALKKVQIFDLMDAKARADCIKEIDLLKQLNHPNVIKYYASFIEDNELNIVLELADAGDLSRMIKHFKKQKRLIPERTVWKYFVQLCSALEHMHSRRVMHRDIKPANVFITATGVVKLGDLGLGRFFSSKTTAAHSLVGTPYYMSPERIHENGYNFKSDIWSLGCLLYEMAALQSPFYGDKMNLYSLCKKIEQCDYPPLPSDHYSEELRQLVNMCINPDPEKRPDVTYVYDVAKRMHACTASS
Chain of Sphingosine kinase 1 (Homo sapiens) (Q9NYA1 whole entry): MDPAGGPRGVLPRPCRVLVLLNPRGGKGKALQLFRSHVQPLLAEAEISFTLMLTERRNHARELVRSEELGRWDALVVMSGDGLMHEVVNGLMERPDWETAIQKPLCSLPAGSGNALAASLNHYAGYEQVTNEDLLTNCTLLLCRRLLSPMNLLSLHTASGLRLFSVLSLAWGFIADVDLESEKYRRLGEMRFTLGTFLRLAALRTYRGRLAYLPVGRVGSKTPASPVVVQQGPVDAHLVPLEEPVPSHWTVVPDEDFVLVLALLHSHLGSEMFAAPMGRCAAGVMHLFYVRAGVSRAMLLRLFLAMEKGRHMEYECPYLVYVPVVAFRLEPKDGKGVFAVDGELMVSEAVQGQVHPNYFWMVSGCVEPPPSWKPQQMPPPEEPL

On to `CS(=O)(=O)CCNCc1coc(-c2ccc3ncnc(Nc4ccc(OCc5ccccc5)cc4)c3c2)c1`, for which the inhibition in [1] is -1.49%; in [2], 0%; in [3], -0.98%; in assay [4] it was 1.05%; in assay [5], 6.53%; in [6] it was 4.1%. Further, the inhibition in assay [7] came out at 2.85%; in assay [8] it was 3.35%; in [9] it was 5.11%; in assay [10], 4.2%; in [11], 4.57%; in assay [12], 2.15%. Besides, the inhibition came out at 3.07% in assay [13]; 4.2% in assay [14]; 2.21% in [15]; 1.54% in assay [16]; 2.23% in assay [17]; 2.37% in [18]. Also, the inhibition in [19] stood at 3.98%; in [20] it was 8.97%.

As usually defined, the inhibition is the relative decrease from the control value, in per cent.
